This note sets out measurements from PubChem BioAssay (NCI).

Assay [1] is described as follows: NCI Yeast Anticancer Drug Screen. Data for the rad50 strain (AID 155).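 Further: 0% = growth of vehicle-only cultures of the same strain.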 As to conditions: S. cerevisiae rad50 strain growth inhibition; at 50.0 µM; hits give high values. The gist of the method:
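A DNA repair-deficient yeast mutant serves as the test organism; compound-induced growth inhibition is calculated against vehicle-treated cells.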

The nature of assay [2]: NCI Yeast Anticancer Drug Screen. Data for the mec2-1 strain (AID 157). As to conditions: S. cerevisiae mec2-1 strain, at 50.0 µM, hits give high values. Put shortly:
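Yeast mec2-1 mutant treated with compound. Readout: growth inhibition vs vehicle controls.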

The nature of assay [3]: NCI Yeast Anticancer Drug Screen. Data for the sgs1 mgt1 strain (AID 161).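 Further: 0% = growth of cultures given vehicle only.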 As to conditions: S. cerevisiae sgs1 mgt1 strain, at 50.0 µM, hits give high values. Put shortly:
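Read-out: growth inhibition vs vehicle controls. Cells: mutant yeast strain deficient in DNA damage repair.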

Assay [4] can be described thus: NCI Yeast Anticancer Drug Screen. Data for the cln2 rad14 strain (AID 165).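 Further: 0% = growth equal to vehicle treated cultures.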 As to conditions: S. cerevisiae cln2 rad14 strain, at 50.0 µM, hits give high values. The gist of the method: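 cln2 rad14 yeast strain; compound exposure; growth inhibition read vs vehicle controls.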
A short description of assay [5]: NCI Yeast Anticancer Drug Screen. Data for the bub3 strain (AID 167). As to conditions: S. cerevisiae bub3 mutant strain, at 50.0 µM, hits give high values. The gist of the method: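 Inhibition values come from growth of compound-treated mutant yeast normalised to vehicle-treated controls.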
A short description of assay [6]: NCI Yeast Anticancer Drug Screen. Data for the mlh1 rad18 strain (AID 175). As to conditions: S. cerevisiae mlh1 rad18 strain growth inhibition; at 50.0 µM; hits give high values. Put shortly:
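Yeast w/ defined DNA-repair lesions; compound exposure; growth vs vehicle controls → % inhibition.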

The panel holds about 79,000 compounds, 15% with a hit somewhere; the sample as a whole holds those more often. A number with no mark means an inactive call. Activity calls are given as the source filed them. No stated cut-off is given here; in the data, active means growth inhibition above about 70%; inactive means the rest.

In the case of `C=CCNC(=O)C1C2C=CC(C2)C1C(=O)NCC=C` (stereo not given), the growth inhibition is 4.95% in assay [1]; -4.8% in assay [2]; -21.9% in assay [3]; -4.85% in assay [4]; -7.95% in assay [5]; 24.8% in assay [6].
For `CC(=O)OC1C(C)OC(OC(=O)C2CCC3C(C2)OC2(CC(OC(=O)/C=C/c4ccccc4)C(C)CO2)C32CO2)C(OC2OC(C)C(O)C(O)C2O)C1O` (stereo not given), the growth inhibition in assay [1] was 1.3%; in assay [2], -16.8%; in assay [3], 2.3%; in assay [4], 13.5%; in assay [5] it was 3.65%; in assay [6], -62.9%.
For `COc1ccc(Cc2cc3c(cc2OCCOC(C)=O)OCO3)cc1`, the growth inhibition was 16.8% in assay [1]; 11.3% in assay [2]; 10.4% in assay [3]; 0.05% in assay [4]; 15.2% in assay [5]; 23.4% in assay [6].
As for `O=C1CC2(CCCCC2)C(=O)N1c1cc([N+](=O)[O-])ccn1`, the growth inhibition was 25.4% in assay [1]; 14.7% in assay [2]; 0.8% in assay [3]; 17.6% in assay [4]; 10% in assay [5]; 19.8% in assay [6].
In the case of `CN(C)Cc1cc(N=Nc2ccccc2Cl)cc(CN(C)C)c1O`, the growth inhibition in assay [1] was -40.5%; in assay [2] it was -19.1%; in assay [3] it was -9.25%; in assay [4], -14.3%; in assay [5], 12.3%; in assay [6], -13.4%.
With `O=[N+]([O-])c1cccc(/C=N\O)c1`, the growth inhibition in assay [1] is -17.8%; in assay [2], -8.45%; in assay [3], -9.9%; in assay [4], -7.45%; in assay [5], -1.2%; in assay [6], -8.4%.
As to `O=C1CSc2ccncc2N1`, the growth inhibition was 13.8% in assay [1]; 2.9% in assay [2]; 13.5% in assay [3]; 11.4% in assay [4]; 15.2% in assay [5]; 24.1% in assay [6].
Turning to `O=C(CC(=O)n1nc(-c2ccccc2)c(N=Nc2ccccc2Cl)c1-c1ccccc1)Nc1ccc(Cl)cc1`, the growth inhibition in assay [1] was -9.5%; in assay [2] it was 8.45%; in assay [3], -3.95%; in assay [4], 13.9%; in assay [5], -18.7%; in assay [6], -8.65%.
For `NC(N)=N/N=C/c1oc(-c2ccc(S(=O)(=O)O)o2)c(-c2ccc(S(=O)(=O)O)o2)c1[N+](=O)[O-]`, the growth inhibition in assay [1] was -21.4%; in assay [2] it was 9.6%; in assay [3], -22%; in assay [4], 6.6%; in assay [5], -3.35%; in assay [6], 0.95%.
In the case of `CC(=O)NC(C)(C)C1CCC(C)CC1` (stereo not given), the growth inhibition in assay [1] was -7.95%; in assay [2] it was 5.45%; in assay [3] it was 1.55%; in assay [4] it was 8.05%; in assay [5] it was 9.65%; in assay [6], -38.8%.
For `COC(=O)Cc1c(-c2[nH]c3ccccc3c2CC(=O)OC)[nH]c2ccccc12`, the growth inhibition is 13.9% in assay [1]; 7.45% in assay [2]; 6% in assay [3]; -17.4% in assay [4]; 3.85% in assay [5]; -20.8% in assay [6].
As to `Cc1ccc(NC(=O)COc2cc(Cl)c(Cl)cc2Cl)c([N+](=O)[O-])c1`, the growth inhibition in assay [1] was -28.9%; in assay [2], -4.8%; in assay [3], -11.8%; in assay [4], -0.55%; in assay [5], -0.2%; in assay [6], -0.4%.
Regarding `O=C(O)C(Br)C(Br)C(=O)Nc1cccc2ccccc12` (stereo not given), the growth inhibition in assay [1] is 98.8% (active); in assay [2] it was 99.1% (active); in assay [3], 99.2% (active); in assay [4], 99.2% (active); in assay [5], 98.9% (active); in assay [6], 98.8% (active).
For `O=c1[nH]c2cccnc2c(=O)n1O`, the growth inhibition in assay [1] is -6.5%; in assay [2], -8.7%; in assay [3] it was -7.35%; in assay [4] it was -39.8%; in assay [5] it was 12.2%; in assay [6], -5.5%.
With `Cc1c(Cc2ccccc2)c(N2CCOCC2)n2c(nc3ccccc32)c1C#N`, the growth inhibition in assay [1] was 4.75%; in assay [2], 5.25%; in assay [3], 0.65%; in assay [4], -4.55%; in assay [5], -2.8%; in assay [6] it was 5.65%.
Regarding `CCCCCCCCCC(=O)OCC1OC(n2cc(F)c(=O)[nH]c2=O)C(NC(=O)OCc2ccccc2)C(OC(=O)CCCCCCCCC)C1O` (stereo not given), the growth inhibition in assay [1] is -5.9%; in assay [2] it was -10.2%; in assay [3], -11.8%; in assay [4], 6.9%; in assay [5], -0.35%; in assay [6], -21%.
Turning to `Cc1nc2ccccc2c(=O)n1NC(=S)Nc1ccccc1`, the growth inhibition in assay [1] is -40.9%; in assay [2], -57.1%; in assay [3] it was -41.5%; in assay [4], 7.85%; in assay [5] it was -32.4%; in assay [6], -59.5%.
On to `O=C1c2ccccc2C(=O)N1Cc1ccccc1-c1c2nc(c(-c3ccccc3CN3C(=O)c4ccccc4C3=O)c3ccc([nH]3)c(-c3ccccc3CN3C(=O)c4ccccc4C3=O)c3nc(c(-c4ccccc4CN4C(=O)c5ccccc5C4=O)c4ccc1[nH]4)C=C3)C=C2`, for which the growth inhibition in assay [1] was 11.8%; in assay [2], -1.55%; in assay [3], -0.8%; in assay [4], -3.4%; in assay [5], 13.6%; in assay [6], -14%.
On to `NNC(=S)N/N=C/C(Cl)=C(\Cl)C(=O)O`, for which the growth inhibition in assay [1] is -2.2%; in assay [2], -13.2%; in assay [3], 1.8%; in assay [4], -2%; in assay [5], 0.1%; in assay [6] it was -1.75%.
For `COc1ccc(/C(C#N)=C\c2ccc(N(C)C)cc2)cc1`, the growth inhibition in assay [1] was -4.8%; in assay [2], -13.1%; in assay [3], 3.1%; in assay [4], -21.2%; in assay [5], 10.2%; in assay [6] it was -14.3%.
